# Test results as given in PubChem BioAssay (NCI).
# Compounds without any hit were thinned out: in the full panel of roughly 83,000, 20% have a hit.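 Note: values are percent growth. 100 is the growth of untreated cells, values between 100 and 0 indicate rising inhibition; between -100 and 0 indicates cell death.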 Values without a mark were called inactive. Activity calls are given as the source filed them. Rule for the calls: active = growth percent below 10; inactive = the rest.
# What was measured:
# Assay in all cases: NCI-60 one-dose screen, 48 h (100 = growth as untreated, 0 = no growth, -100 = all killed)
# Settings in all cases: 10 µM unless noted
# NCI-H23 lung = test system: NCI-H23 lung
# NCI-H226 lung = test system: NCI-H226 lung
# NCI-H460 lung = test system: NCI-H460 lung
# HOP-92 NSCLC = test system: HOP-92 NSCLC
# NCI-H522 lung = test system: NCI-H522 lung
# A549/ATCC NSCLC = test system: A549/ATCC NSCLC
# 786-0 renal = test system: 786-0 renal
# COLO 205 colon = test system: COLO 205 colon
# DU-145 prostate = test system: DU-145 prostate
# K-562 leukemia = test system: K-562 leukemia
# MALME-3M melanoma = test system: MALME-3M melanoma
# MDA-MB-231 breast = test system: MDA-MB-231 breast
# RXF 393 renal = test system: RXF 393 renal
# SF-268 CNS = test system: SF-268 CNS
# SF-295 CNS = test system: SF-295 CNS
# SF-539 CNS = test system: SF-539 CNS
# UACC-257 melanoma = test system: UACC-257 melanoma
# M14 melanoma = test system: M14 melanoma
# HOP-62 NSCLC = test system: HOP-62 NSCLC
SMILES,growth (NCI-H23 lung),growth (NCI-H226 lung),growth (NCI-H460 lung),growth (HOP-92 NSCLC),growth (NCI-H522 lung),growth (A549/ATCC NSCLC),growth (786-0 renal),growth (COLO 205 colon),growth (DU-145 prostate),growth (K-562 leukemia),growth (MALME-3M melanoma),growth (MDA-MB-231 breast),growth (RXF 393 renal),growth (SF-268 CNS),growth (SF-295 CNS),growth (SF-539 CNS),growth (UACC-257 melanoma),growth (M14 melanoma),growth (HOP-62 NSCLC)
C#CCNC(=O)c1cccc2c1cc(C)n2-c1nc2c(c(NCc3ccccc3)n1)CCCC2,-42.8% (active),-67.1% (active),-30.8% (active),-61% (active),-25.8% (active),-29.5% (active),-48.4% (active),-46.4% (active),5.22% (active),6.56% (active),-59% (active),-69.7% (active),-68.1% (active),-23.6% (active),-68.2% (active),-23.4% (active),-30.5% (active),-39.2% (active),–
CCN1CCN(CCNc2nccc(-c3c(-c4cccc(OC)c4)nc4occn34)n2)S1(=O)=O,105%,92.2%,96.7%,84.5%,89.5%,101%,113%,42.6%,104%,7.02% (active),6.12% (active),87.7%,94.4%,102%,101%,104%,52.7%,40%,129%
CN(C)c1ccc(C2C(C#N)=C(/N=C/c3ccccc3)Oc3c2ccc2ccccc32)cc1 (stereo not drawn),80.9%,55.5%,51.3%,59.8%,36.4%,71.4%,89%,116%,87.8%,17.1%,77.8%,58.1%,75.9%,66.5%,49.5%,68.6%,82.7%,59.4%,–
CC(C)N1C(=O)S/C(=C2/SC(=O)N(C(C)C)C2=O)C1=O,93.8%,102%,102%,74.6%,89.9%,101%,–,112%,91.8%,94.4%,90.4%,76.2%,99.2%,94.8%,101%,86.4%,99%,93%,111%
COc1ccc(C(=O)c2cc(C)c(OC)c(C)c2)c(OC)c1OC(=O)C(Cl)Cl,29.2%,6.91% (active),2.25% (active),21.7%,-10.8% (active),11%,13.1%,73.5%,4.39% (active),8.43% (active),58.9%,18.8%,38.7%,25%,14.5%,-16% (active),48.1%,-9.89% (active),17.4%
Nc1n[nH]c2cccc(C#Cc3cccc(C(=O)Nc4cc(CN5CCOCC5)cc(C(F)(F)F)c4)c3)c12,38.4%,26.7%,26.6%,-7.48% (active),39.3%,42.4%,63.8%,14.6%,58.9%,4.98% (active),0.564% (active),19.6%,24%,41.9%,54.6%,8.6% (active),33%,6.89% (active),38.7%
CCCCCCCCCCCCCCCC[N+]1(C)CCN(SN2CC[N+](C)(CCCCCCCCCCCCCCCC)CC2)CC1,52.8%,78.9%,29.6%,15.5%,54.8%,72%,30.3%,61%,70.5%,40.4%,78.4%,53.9%,-7.8% (active),64.4%,71.2%,48.7%,92.9%,20.8%,56.6%
CCOC(=O)C1=C(CCl)NC(=O)NC1c1ccc2c(c1)OCO2 (stereo not drawn),48.3%,88.5%,76.9%,60.1%,-42.3% (active),66.1%,43.2%,75.6%,36.6%,–,18.5%,39.4%,39.1%,66.9%,71.1%,16.5%,67.2%,32.3%,53.8%
O=C(CCN1CCCC1)c1ccc([N+](=O)[O-])cc1,101%,99.1%,108%,109%,2.13% (active),101%,–,107%,104%,100%,94.9%,102%,107%,101%,97.9%,93.6%,101%,102%,98.2%
O=C(CCN1CCCC1)Nc1ccc2c(Nc3ccc(Br)cc3)c3ccccc3nc2c1,18.8%,62%,-69.2% (active),31.3%,-25% (active),-42.4% (active),42.8%,-42.9% (active),-70.8% (active),-43.1% (active),-86.2% (active),-49.4% (active),47%,-7.83% (active),46.3%,-67.9% (active),-48.4% (active),-75% (active),-19.5% (active)
Cc1ccc(S(=O)(=O)Nn2c3c(cc(-c4nc5ccccc5s4)c2=O)CCCCCC3)cc1,94.8%,76.6%,104%,85.4%,89.1%,101%,101%,119%,105%,98.4%,88.3%,93.2%,101%,96%,97.2%,100%,97.3%,99%,94.9%
CNC(=O)c1cccc(Cn2nc(C)c(NC(=O)c3ccc(COc4ccc(C(F)(F)F)cc4C)cc3)c2C)c1,47.3%,44.6%,47.7%,80%,33%,31.1%,54.8%,42.7%,58.9%,23.3%,77.5%,79.4%,70.4%,61.9%,27.9%,71.7%,8.63% (active),41.6%,46.3%
CC(=O)O[C@@H]1C2CCC3C(CC[C@@]4(C)C3CC[C@@H]4C(C)N(C)C)[C@@]2(C)CC[C@@H]1NC(=O)C=C(C)C (stereo partly drawn),33.9%,64.7%,-48.6% (active),24.4%,65.7%,32.3%,–,-82.8% (active),51.4%,2.24% (active),-59.4% (active),-10.3% (active),-51.5% (active),-23.4% (active),-15.3% (active),-52.7% (active),-40.9% (active),-44.4% (active),-26.1% (active)
COc1cc2oc(-c3cccc(C(=O)Nc4ccccc4)c3)cc(=O)c2c(O)c1OC,86.9%,73.2%,33.7%,5.28% (active),91.3%,60.3%,31.5%,92.3%,65.6%,97.1%,64.5%,76.3%,56.5%,37%,70%,19.4%,84.3%,83.7%,8.89% (active)
O=C(CSc1nc2ccccc2[nH]1)NCc1ccccc1,100%,95.9%,103%,105%,98.3%,100%,102%,111%,110%,–,109%,103%,101%,98%,102%,95.6%,100%,107%,88.5%
